# Measurements from the supplement of paper PMC11417369.
# ± gives the standard deviation of the averaged measurements. Over roughly 25,000 sequences, “ln(normalized median fluorescence intensity)” has its median near 8.6; the highest 2% begin near 10. Shown is part of a subset that was picked to be rich in the highest values.
# System: PfAP2-EXP AP2 domain (GST-tagged)
# Experiment: gcPBM binding intensity (ln(normalized median fluorescence intensity)); higher = stronger DNA binding
# In short: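 Alexa488 anti-GST antibody, scanned at 488 nm, detected GST-tagged P. falciparum DNA-binding domains that had been expressed in E. coli and incubated for 1 h on an Agilent 4 × 180k array. The array carried primer-extended double-stranded 36-bp intergenic genomic probes and negative controls. Binding intensity is the highest Masliner-normalised natural-log median intensity across replicate spots of either orientation of each probe.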
row,Sequence,gcPBM binding intensity (ln)
1,AAGAAAAAAAAAAAAACACACATATATATATATATA [CACACA_site2027],10.2 ± 0.13
2,CTGAATGTATATATTTGTACATATATATATATATAT [XGTACX_site5557],10.4 ± 0.22
3,TTATATCTTATAAAATGTACATAAAATATATAATAT [XGTACX_site7647],8.52 ± 0.26
4,GGTATACGCAAGTATACACACATATATATATATATA [CACACA_site3240],10.1 ± 0.47
5,AAATTAAATGTAAGCACACATAAATTATACGCATAT [CACACA_site3335],8.6 ± 0.38
6,AATATATACATACATACATGCATACATATATATAAC [TGCATGCA_site371],8.73 ± 0.23
7,AAAAATTTAAGTGGGGGTACATTTTTTTAACACCTT [XGTACX_site1093],9.46 ± 0.48
8,CATAGATACATACACGCACACACATATATATATATA [CACACA_site13],9.97 ± 0.36
9,TAAAAAATAAATATATGTACATATTTATTTTTTTTT [XGTACX_site850],8.21 ± 0.35
10,ATATATATATATATATATATATATATATATAAGTGG [XGTACX_negctrl_site90],9.94 ± 0.35
11,TTTTTGTTATTATGTGTGCACATATATATATATATA,10.3 ± 0.4
12,TACAGAAATTTATATATATATATATATATATATATA [XGTACX_negctrl_site209],9.95 ± 0.62
13,ATATATATATAGTGCACACATATAAAATATATATAA [CACACA_site2745],9.9 ± 0.071
14,ACATATTATATATGTGTGCACATATATATATATTTA [GTGCAC_site9591],8.47 ± 0.13
15,AATTAAATATTATAAACACACATATAGATTATTTTT [CACACA_site6538],8.17 ± 0.49
16,GAAATTAAATGACATACACACTATATTATATATTTT [CACACA_site5693],8.34 ± 0.35
17,TTATATTATTTTTATACATGCATTTCTATATATTTT [TGCATGCA_site164],9.2 ± 0.3
18,GTACATACATAAAACACACACATATATATATATATA [CACACA_site1826],10.2 ± 0.75
19,TAATTATATGTATACACACACATACATTTACATAAC [CACACA_site3238],8.66 ± 0.52
20,TTTATGTGTATTAAGTGTACACATATAGTGTATTTT [XGTACX_site999],8.42 ± 0.31
21,TATGTGAAATAAGGATGTACAATTTTGATTTCCCCA [XGTACX_site8389],8.86 ± 0.52
22,TATAAATATACACCCACACACATATATAAATAAATA [CACACA_site7717],8.93 ± 0.79
23,AATAAACATAAATAAAAATTATAAAATATATATATG [CACACA_negctrl_site1709],8.38 ± 0.32

row,Sequence,gcPBM binding intensity (ln)
1,TATATATATATATATTGTACATATATTATTATATAT [XGTACX_site7447],10.2 ± 0.57
2,ATATATATATATAGTGCACACATATAAAATATATAT [CACACA_site8884],10.29 ± 0.021
3,ACACACATATATACATGTACATATATATATATATAT [XGTACX_site451],10.1 ± 0.3
4,TATATATATATATACACACACACAAAAAAAAAAAAA [CACACA_site1505],10.2 ± 0.21
5,AATATTTTATTTTTTCTCATTAAAAATTTTTTTTTT [CACACA_negctrl_site364],8.46 ± 0.45
6,TATATATATATAATGTGTACACAAATATATATTATA [XGTACX_site8786],9.74 ± 0.23
7,AAAAAAATAAATAAATGTACACATATATATATATAT [XGTACX_site4350],10.2 ± 0.47
8,GCATAAATTATCATAACATAAATATAAAAATATAAT [GTGCAC_negctrl_site55],8.36 ± 0.37
9,TATATATATATATACACACACACACCGATATATATA [CACACA_site8813],10.3 ± 0.41
10,GAAAAAAAAAAAAATACACACAAATTGGTATATAAT [CACACA_site4369],8.41 ± 0.39
11,TAAAAAATATACATTCGTACATATATATTATATATA [XGTACX_site7918],8.12 ± 0.25
12,AATCGATAACAATGTAGTACCAGAAAAATAAATATT [XGTACX_site8501],8.99 ± 0.3
13,TATATAAATATACACCCACACACATATATATATATA [CACACA_site9247],10.2 ± 0.26
14,TATATATATATATATTTTTTTTTTTTATGCACATGG [CACACA_negctrl_site1573],10.1 ± 0.36
15,TAATAATTAATTAATATAATATTTTTTCATAATTAT [XGTACX_negctrl_site602],8.22 ± 0.4
16,AAATTTATAAAGAACACACACATATATATATATATA [CACACA_site48],10.2 ± 0.27
17,TCAACAAAATTGAAGGAACACACATACATATATATA [CACACA_site7940],8.87 ± 0.23
18,TTGTAAGAAAAACACACACACACATATATATATATA [CACACA_site795],10.1 ± 0.23
19,TAAAAAAAAACATATACACACAAAAACGTACACATA [CACACA_site1354],8.86 ± 0.36
20,ATCTTTCCTATTTGTAGTACAAAAAAAAAAAAAAAA [XGTACX_site5485],8.44 ± 0.18
21,AAACATAAGGGACACACACACATATATATATATATA [CACACA_site5920],10.3 ± 0.16
22,TTTTTTTTTTTGTTTTGTACATAAATTGCAACCAAT [XGTACX_site8949],8.73 ± 0.57
23,ATATATATATATATATGTACATATTTTAATAATTAA [XGTACX_site8549],10.2 ± 0.23
